Test results as given in PubChem BioAssay (Tox21).
Where “and” joins values, the source holds several entries; their conditions need not be identical. Equal values may be shown once. Results filed as inconclusive are left out. Entries that show only a call come without a potency. Some compounds were tested as several samples or in several runs, with calls that do not always agree. Calls of active or inactive are those of the source. The call rests on the fitted dose curve; in most records, active means well fitted cell-killing curve with a large enough effect in the repeat runs; inconclusive means weak or mixed curves, or effect the other way; inactive means no such curve, though single readings can be large or run the other way.

Assay: qHTS assay for identifying genotoxic compounds that show differential cytotoxicity against isogenic chicken DT40 cell lines with known DNA damage response pathways - wild type cell line (AID 743012); further: nearly all actives have a fitted effect of over 60% in size
Conditions: DT40 wild type chicken cells viability, CellTiter-Glo, 40 h; series mostly up to 68.4 µM
Method in brief: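 Viability of DNA repair-proficient chicken DT40 cells was assessed by CellTiter-Glo luminescence following 40 h compound exposure at 37 C/5% CO2.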
Potency means the concentration at half of the fitted maximal effect.

SMILES	Potency
N#CC(C#N)=C(C#N)C#N	inactive
O=C1NC(=O)C(=O)C(=O)N1	inactive
CON(C)C(=O)Nc1ccc(Cl)cc1	inactive
CCCCOC(=O)CCC(=O)OCCCC	inactive
C1CCNCC1	inactive
O=C1c2ccccc2C(=O)N1SC(Cl)(Cl)Cl	603 nM (active) and 154 nM (active)
C[Si](Cn1cncn1)(c1ccc(F)cc1)c1ccc(F)cc1	12.6 µM (active) and 10.9 µM (active)
FC(Cl)(Cl)C(F)(Cl)Cl	inactive
CCCCC(CC)COC(=O)c1c(Br)c(Br)c(Br)c(Br)c1C(=O)OCC(CC)CCCC (stereo unspecified)	inactive
COc1ccccc1N1CCNCC1	inactive
O=C(Cc1ccccc1)c1ccccc1	inactive
CCCBr	inactive
CCc1ccccc1N	inactive
COc1cc(CC(C)N)c(OC)cc1Br (stereo unspecified)	11.2 µM (active) and 29.8 µM (active)
C[N+]1(CCC(C(N)=O)(c2ccccc2)c2ccccc2)CCCCC1	inactive
CCCCC1C(=O)NC(=O)N(C2CCCCC2)C1=O (stereo unspecified)	inactive
O=C([O-])c1ccccn1.O=C([O-])c1ccccn1.O=C([O-])c1ccccn1.[Cr+3]	inactive
C[C@H]1O[C@H](OC2[C@@H](O)[C@@H](O)C(O)[C@H](O)[C@H]2O)[C@@H](N)C[C@@H]1N=C(N)C(=O)O (stereo partly specified)	inactive
CC(C)(c1ccccc1)c1cc(-n2nc3ccccc3n2)c(O)c(C(C)(C)c2ccccc2)c1	inactive

SMILES	Potency
CCCC[P+](CC)(CCCC)CCCC (tested in a mixture with another compound)	27.5 µM (active)
NNCCO	inactive
CCC[N+](CCC)(CCC)CCC	inactive
CC(O)CN1CCN(CC(=O)[O-])CCN(CC(=O)[O-])CCN(CC(=O)[O-])CC1.[Gd+3] (stereo unspecified)	inactive
c1ccc2sc(SNC3CCCCC3)nc2c1	inactive and 61.1 µM (active)
CC(C)(C)c1ccc(CCOc2ncnc3ccccc23)cc1	inactive
O=[N+]([O-])O[C@H]1CO[C@H]2[C@@H]1OC[C@H]2O[N+](=O)[O-]	inactive
CC(C)CCON=O	inactive
CC(C)(C)NCC(O)c1ccccc1Cl (stereo unspecified)	inactive
CCC(C)Cl (stereo unspecified)	inactive
CCCCCl	inactive
O=C(O)C(Cl)(Cl)Br	inactive
COC(=O)Cc1ccccc1	inactive
OC[P+](CO)(CO)CO	inactive
O=C(O)c1cc(Cl)ccc1Cl	inactive
CC(C)(C)OOC(C)(C)CCC(C)(C)OOC(C)(C)C	inactive
CCCCC#N	inactive
C[N+](C)(C)CCOC(=O)C(O)(c1ccccc1)c1ccccc1	inactive
CN(C)c1ccc(N=O)cc1	1.73 µM (active) and 1.93 µM (active)

Assay: qHTS assay for identifying genotoxic compounds that show differential cytotoxicity against isogenic chicken DT40 cell lines with known DNA damage response pathways - Rev3 mutant cell line (AID 743014); further: nearly all actives have a fitted effect of over 55% in size
Conditions: chicken DT40 Rev3-/- viability, CellTiter-Glo, 40 h; series mostly up to 68.4 µM

SMILES	Potency
N#CC(C#N)=C(C#N)C#N	inactive
O=C1NC(=O)C(=O)C(=O)N1	inactive
CON(C)C(=O)Nc1ccc(Cl)cc1	inactive
CCCCOC(=O)CCC(=O)OCCCC	inactive
C1CCNCC1	inactive
O=C1c2ccccc2C(=O)N1SC(Cl)(Cl)Cl	67.6 nM (active) and 109 nM (active)
C[Si](Cn1cncn1)(c1ccc(F)cc1)c1ccc(F)cc1	3.98 µM (active) and 4.86 µM (active)
FC(Cl)(Cl)C(F)(Cl)Cl	inactive
CCCCC(CC)COC(=O)c1c(Br)c(Br)c(Br)c(Br)c1C(=O)OCC(CC)CCCC (stereo unspecified)	inactive
COc1ccccc1N1CCNCC1	inactive
O=C(Cc1ccccc1)c1ccccc1	inactive
CCCBr	inactive
CCc1ccccc1N	inactive
COc1cc(CC(C)N)c(OC)cc1Br (stereo unspecified)	15.9 µM (active)
C[N+]1(CCC(C(N)=O)(c2ccccc2)c2ccccc2)CCCCC1	inactive
CCCCC1C(=O)NC(=O)N(C2CCCCC2)C1=O (stereo unspecified)	inactive
O=C([O-])c1ccccn1.O=C([O-])c1ccccn1.O=C([O-])c1ccccn1.[Cr+3]	inactive
C[C@H]1O[C@H](OC2[C@@H](O)[C@@H](O)C(O)[C@H](O)[C@H]2O)[C@@H](N)C[C@@H]1N=C(N)C(=O)O (stereo partly specified)	inactive
CC(C)(c1ccccc1)c1cc(-n2nc3ccccc3n2)c(O)c(C(C)(C)c2ccccc2)c1	inactive

SMILES	Potency
CCCC[P+](CC)(CCCC)CCCC (tested in a mixture with another compound)	17.4 µM (active)
NNCCO	inactive
CCC[N+](CCC)(CCC)CCC	inactive
CC(O)CN1CCN(CC(=O)[O-])CCN(CC(=O)[O-])CCN(CC(=O)[O-])CC1.[Gd+3] (stereo unspecified)	inactive
c1ccc2sc(SNC3CCCCC3)nc2c1	inactive and 61.1 µM (active)
CC(C)(C)c1ccc(CCOc2ncnc3ccccc23)cc1	inactive
O=[N+]([O-])O[C@H]1CO[C@H]2[C@@H]1OC[C@H]2O[N+](=O)[O-]	inactive
CC(C)CCON=O	inactive
CC(C)(C)NCC(O)c1ccccc1Cl (stereo unspecified)	inactive
CCC(C)Cl (stereo unspecified)	inactive
CCCCCl	inactive
O=C(O)C(Cl)(Cl)Br	inactive
COC(=O)Cc1ccccc1	inactive
OC[P+](CO)(CO)CO	inactive
O=C(O)c1cc(Cl)ccc1Cl	inactive
CC(C)(C)OOC(C)(C)CCC(C)(C)OOC(C)(C)C	68.6 µM (active)
CCCCC#N	inactive
C[N+](C)(C)CCOC(=O)C(O)(c1ccccc1)c1ccccc1	inactive
CN(C)c1ccc(N=O)cc1	546 nM (active) and 1.93 µM (active)
